Measurements published in article PMC5540273 (PLoS ONE, 2017).

Tests used:
Details in all cases: concentration: 1 μM, replicates: in singlicate; n = 1
CDKL3 = system: CDKL3
CDKL5 = system: CDKL5
CHEK1 = system: CHEK1
CHEK2 = system: CHEK2
CIT = system: CIT
CLK1 = system: CLK1
CLK2 = system: CLK2
CLK3 = system: CLK3
CLK4 = system: CLK4
CSF1R-autoinhibited = system: CSF1R-autoinhibited
CSF1R = system: CSF1R
CSK = system: CSK
CSNK1A1L = system: CSNK1A1L
CSNK1A1 = system: CSNK1A1
CSNK1D = system: CSNK1D
CSNK1E = system: CSNK1E
CSNK1G1 = system: CSNK1G1
CSNK1G2 = system: CSNK1G2
CSNK1G3 = system: CSNK1G3
CSNK2A1 = system: CSNK2A1
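Note: KINOMEscan kinase panel screen.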

Compound	%Inh (CDKL3)	%Inh (CDKL5)	%Inh (CHEK1)	%Inh (CHEK2)	%Inh (CIT)	%Inh (CLK1)	%Inh (CLK2)	%Inh (CLK3)	%Inh (CLK4)	%Inh (CSF1R-autoinhibited)	%Inh (CSF1R)	%Inh (CSK)	%Inh (CSNK1A1L)	%Inh (CSNK1A1)	%Inh (CSNK1D)	%Inh (CSNK1E)	%Inh (CSNK1G1)	%Inh (CSNK1G2)	%Inh (CSNK1G3)	%Inh (CSNK2A1)
COc1cc2ncn(-c3cc(OCCCc4ccccc4)c(C(N)=O)s3)c2cc1OC [GSK205189]	0%	2%	0%	0%	10%	19%	0%	0%	9%	0%	0%	0%	5%	23%	1%	2%	1%	2%	21%	0%
COc1cc2ncn(-c3cc(OCc4ccncc4Br)c(C(N)=O)s3)c2cc1OC [GW854278]	0%	0%	0%	10%	3%	10%	38%	0%	0%	0%	0%	6%	10%	0%	8%	0%	18%	0%	0%	0%
COc1ccc(-c2cc3c(C)nc(N)nc3n([C@H]3CC[C@H](O)CC3)c2=O)cn1	0%	0%	0%	13%	0%	0%	0%	0%	0%	6%	0%	0%	0%	13%	0%	0%	0%	0%	0%	0%
Cc1c(Cn2c(C)nn3c(=O)cc(N4CCO[C@H](C)C4)nc23)cccc1C(F)(F)F [GSK2373690]	0%	7%	2%	0%	1%	27%	16%	23%	32%	0%	51%	0%	2%	23%	25%	20%	67%	0%	21%	0%
CCC(=O)c1c(-c2ccccc2)c2cc(Cl)ccc2c(=O)n1Cc1cc(S(C)(=O)=O)n(CCC(C)(C)O)n1	17%	40%	13%	19%	2%	0%	1%	9%	2%	6%	16%	0%	0%	31%	8%	0%	21%	15%	0%	17%
COc1cccc(C2=C(N(C)c3ccccc3)C(=O)NC2=O)c1 [SB-334865]	0%	0%	0%	0%	6%	15%	0%	0%	13%	0%	4%	0%	1%	0%	15%	2%	1%	0%	2%	0%
Cc1cc(Nc2nc(-c3cccc(C)n3)nc3ccccc23)ccn1 [GW872411]	0%	0%	0%	0%	0%	11%	0%	0%	0%	0%	0%	0%	0%	0%	35%	31%	3%	0%	0%	0%
CN(C)c1cc(-c2ccc3c(N)n[nH]c3c2)nc(N)n1 [GSK2219329]	0%	0%	0%	0%	23%	45%	12%	0%	51%	0%	2%	0%	0%	0%	25%	27%	0%	2%	16%	0%
CCS(=O)c1ccc(-c2coc3ccc(-c4nnc(C)o4)cc23)cc1 (centres unmarked)	0%	0%	0%	0%	2%	0%	0%	0%	5%	8%	0%	19%	0%	1%	0%	0%	0%	0%	0%	21%
COc1cc2ncn(-c3cc(OCc4ccc(S(C)(=O)=O)cc4)c(C(N)=O)s3)c2cc1OC [GW869979]	0%	15%	18%	0%	29%	17%	1%	0%	0%	5%	0%	0%	0%	0%	0%	13%	0%	10%	3%	19%
COc1ccc(CNC(=O)NC2CCN(c3ccnc(Nc4ccc(F)cc4)n3)C2)cc1 (centres unmarked) [GSK1379706]	0%	0%	8%	48%	9%	16%	0%	0%	8%	50%	16%	5%	12%	25%	29%	15%	21%	0%	23%	4%
CC(C)(C)c1ccc(C(=O)Nc2cn3cc(-c4ccccc4)ccc3n2)cc1	0%	0%	4%	0%	2%	33%	7%	9%	7%	0%	0%	0%	0%	0%	0%	28%	0%	8%	20%	15%
CCc1nc(-c2cccc(C)c2)c(-c2ccncc2)s1	7%	0%	0%	16%	72%	13%	6%	0%	0%	0%	0%	0%	12%	58%	68%	70%	0%	10%	12%	4%
Cc1nn2c(=O)cc(N3CCOCC3)nc2n1Cc1cccc(Cl)c1Cl [GSK2342769]	0%	8%	26%	0%	10%	20%	1%	16%	22%	0%	13%	0%	22%	0%	4%	22%	0%	0%	9%	16%
Nc1ncnc2c1ncn2-c1ccc(Cl)cc1 [AH2635]	0%	0%	0%	0%	26%	28%	19%	0%	3%	0%	11%	0%	12%	0%	9%	46%	0%	0%	17%	0%
CCC(=O)c1c(-c2ccccc2)c2cc(Cl)ccc2c(=O)n1Cc1cc(C(=O)NC2CC2)n(C)n1	0%	6%	0%	6%	7%	0%	0%	0%	0%	0%	9%	0%	0%	11%	0%	0%	0%	0%	0%	0%
